High-throughput results from PubChem.
Rows were chosen to be rich in hits. Some 21% of all compounds tested hit in one or more screens of this group.
MRP resist rev = reverses drug resistance mediated by MRP. 0.04% of 85,000 active. differential viability (reversal), % at 10 µM. H69AR cells + 2 uM doxorubicin, CellTiter-Glo, 72 h;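 active means viability drop by adding the cancer drug above about 55%, with treated viability meeting a 40% cutoff, limit read from the data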;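 further: viability without doxorubicin minus viability with 2 µM doxorubicin for each compound; larger differential means the compound sensitizes cells more to doxorubicin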
MRP-1 activ = activators of MRP-1; 0.61% of 140,000 active; AID 799; H69AR cells + doxorubicin, viability rescue, CellTiter-Glo; viability increase, % at 10 µM;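 active means viability gain under doxorubicin at or above a set limit, the compound median plus 3 SD, cut at about 4.7% in these data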;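 further: MRP-1 overexpressing cells given doxorubicin 25 µM after compound pretreatment; 18-22 h compound pretreatment then 72 h with doxorubicin before readout; 0% = doxorubicin-only wells and 100% = vehicle-treated cells without doxorubicin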
CYP2C9 inh = human CYP2C9 inhibition | P11712 | CYP2C9 Supersomes, luciferin-H conversion, luminescence | inhibition, % at 5 µM | 20% of 96,000 active;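 active means blocking of liver enzyme CYP2C9 beyond about 50% at 5 µM, limit read from the data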
CYP2C19 inhib = human CYP2C19 inhibition; CYP2C19 Supersomes, luciferin-H EGE luminescence, 30 min; 21% of 96,000 active; P33261; inhibition, % at 5 µM;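 active means CYP2C19 inhibition above a set limit at 5 µM in the primary screen, cut at about 50% in these data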;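 further: plate controls were negative control wells for no effect and 2.5 mM tranylcypromine positive control for full effect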
Target sequence (P33261 whole entry, looked up): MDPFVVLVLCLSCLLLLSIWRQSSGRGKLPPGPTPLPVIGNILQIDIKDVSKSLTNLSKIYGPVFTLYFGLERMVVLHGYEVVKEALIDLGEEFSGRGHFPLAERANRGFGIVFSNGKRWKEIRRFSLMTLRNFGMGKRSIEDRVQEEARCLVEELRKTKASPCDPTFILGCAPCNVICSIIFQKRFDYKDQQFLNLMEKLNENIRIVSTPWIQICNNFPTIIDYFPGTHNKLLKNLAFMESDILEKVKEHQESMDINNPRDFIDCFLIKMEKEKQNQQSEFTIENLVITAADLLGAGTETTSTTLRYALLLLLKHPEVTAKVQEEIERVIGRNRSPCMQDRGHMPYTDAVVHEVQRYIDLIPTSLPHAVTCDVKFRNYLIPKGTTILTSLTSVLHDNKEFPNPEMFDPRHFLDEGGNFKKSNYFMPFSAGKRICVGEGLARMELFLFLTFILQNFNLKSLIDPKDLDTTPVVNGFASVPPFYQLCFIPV
CYP2C19 activ = cytochrome P450 2C19 (human) activation; activation factor at 5 µM; recombinant CYP2C19, luciferin-H EGE luminescence; active compounds read high; 0 = fully inhibited enzyme, 1 = untreated enzyme; AID 1025; 96,000 tested, under 10 active;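 active means activation factor of at least 2 at 5 µM in the primary screen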;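 further: 0 = wells with 2.5 mM tranylcypromine and 1 = vehicle-only wells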
CYP2C9 act = increases human cytochrome P450 2C9 activity. P11712. recombinant CYP2C9, luciferin-H conversion, luminescence; active compounds read high; factor 1 = untreated enzyme, 0 = blocked. activation factor at 5 µM. 1.4% of 96,000 active. AID 1024;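 active means activation factor of 2 or more for CYP2C9 at a 5 µM dose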;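 further: 0 = sulfaphenazole-blocked wells and 1 = vehicle-only wells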
Starred values were filed as active, the others as inactive.

Results for Cc1ccc(NC(=O)CCC(=O)OCC(=O)c2ccc(Oc3ccc([N+](=O)[O-])cc3)cc2)c(C)c1 ?
MRP-1 activ: -1; CYP2C9 inh: -16; CYP2C19 inhib: 9; CYP2C19 activ: 0.9; CYP2C9 act: 1.2

How did CCN(CC)c1ccc(/C=C2/C(=O)c3ccc(C(=O)O)cc3C2=O)cc1 do in these assays?
MRP-1 activ: 0

Results for CC1CCN(CCCNC(=O)Cc2c(C(=O)O)n(C)c3ccccc23)CC1 ?
MRP resist rev: -5

What do the screens show for `CCOc1ccc(C2=NNC(c3cccs3)=Nc3ccc(OCC)cc32)cc1`?
MRP-1 activ: -3; CYP2C9 inh: 53*; CYP2C19 inhib: 6; CYP2C19 activ: 0.9; CYP2C9 act: 0.5

How did Cc1ccc(N(c2ncnc(N)c2[N+](=O)[O-])C2CCCCC2)cc1 do in these assays?
MRP-1 activ: -2; CYP2C9 inh: 43; CYP2C19 inhib: 7; CYP2C19 activ: 0.9; CYP2C9 act: 0.6

Results for Cc1ccc(S(=O)(=O)N(CC(=O)N/N=C/c2ccco2)Cc2ccccc2)cc1 ?
MRP-1 activ: -1; CYP2C9 inh: 42; CYP2C19 inhib: 36; CYP2C19 activ: 0.6; CYP2C9 act: 0.6

Results for COCc1c(Br)c(C)nc(OCC(=O)N/N=C/c2cc(C)n(-c3ccc([N+](=O)[O-])cc3)c2C)c1C#N ?
MRP-1 activ: 3

How did COc1cccc(NC(=O)c2ccco2)c1 do in these assays?
MRP resist rev: 4; MRP-1 activ: -1; CYP2C9 inh: 8; CYP2C19 inhib: 42; CYP2C19 activ: 0.6; CYP2C9 act: 0.9

Results for O=C(N/N=C/c1ccccc1Br)c1ccc(CSc2cccc3cccnc23)cc1 ?
MRP resist rev: 11; MRP-1 activ: 0; CYP2C9 inh: 50*; CYP2C19 inhib: 45; CYP2C19 activ: 0.6; CYP2C9 act: 0.5

What do the screens show for `N/C(CCN1CCCCC1)=N/O`?
MRP resist rev: 5; MRP-1 activ: -1; CYP2C9 inh: -11; CYP2C19 inhib: -1; CYP2C19 activ: 1; CYP2C9 act: 1.1

Results for CCOC(=O)c1[nH]c(C)c(C(=O)OCC)c1C ?
MRP resist rev: 14; MRP-1 activ: 0; CYP2C9 inh: 75*; CYP2C19 inhib: 84*; CYP2C19 activ: 0.2; CYP2C9 act: 0.2

How did S=c1[nH]nc(CSc2nc3ccccc3s2)n1C1CCCCC1 do in these assays?
MRP-1 activ: -4; CYP2C9 inh: 40; CYP2C19 inhib: 38; CYP2C19 activ: 0.6; CYP2C9 act: 0.6

How did O=C(Cc1ccc(Nc2nc3ccc(Br)cc3[nH]2)cc1)NCCc1cccs1 do in these assays?
MRP-1 activ: 0; CYP2C9 inh: 94*; CYP2C19 inhib: 67*; CYP2C19 activ: 0.3; CYP2C9 act: 0.1

How did CC(C)CCNC(=O)C(c1ccco1)N(Cc1ccc(F)cc1)C(=O)c1snc(C(N)=O)c1N (configuration not stated) do in these assays?
MRP resist rev: 12; MRP-1 activ: 1; CYP2C9 inh: 44; CYP2C19 inhib: 67*; CYP2C19 activ: 0.3; CYP2C9 act: 0.6

How did S=C(NC1CCCCC1)N(CCc1ccccc1)CCc1ccccc1 do in these assays?
MRP-1 activ: -1

What do the screens show for `CNC(=O)CSc1nnc(-c2cc3c(C)nn(-c4ccccc4)c3s2)n1C`?
MRP resist rev: 10

Results for CN(C)S(=O)(=O)c1cccc(C(=O)N2CCN(Cc3ccccc3)CC2)c1 ?
MRP resist rev: 3; MRP-1 activ: -1; CYP2C9 inh: 4; CYP2C19 inhib: 53*; CYP2C19 activ: 0.5; CYP2C9 act: 1

How did CC(=O)Nc1ccc(C(=O)N/N=C/c2ccccc2OC(=O)c2ccc(Cl)cc2)cc1 do in these assays?
MRP-1 activ: -3; CYP2C9 inh: 60*; CYP2C19 inhib: 40; CYP2C19 activ: 0.6; CYP2C9 act: 0.4

What do the screens show for `Cc1cc(C)n(C(=O)c2ccc(NC(=O)C3COc4ccccc4O3)cc2)n1` (configuration not stated)?
MRP resist rev: -6; MRP-1 activ: 0; CYP2C9 inh: -67; CYP2C19 inhib: 45; CYP2C19 activ: 0.6; CYP2C9 act: 1.7
